# Experimental data from PubChem BioAssay (NCATS).
# “And” between values parts separate entries of the source, which are not always exact repeats. Equal entries are not always repeated. Records with an inconclusive call do not appear. Entries that show only a call come without a potency. The source made the active and inactive calls. Unless noted, the call rests on the fitted dose curve; in most records, active means well fitted curve in the direction sought with a large enough effect; inconclusive means small, poorly fitted or top-dose-only effect, or another doubt; inactive means no such curve, though single readings can be large; an effect the other way counts as inactive or inconclusive.
# Tests used:
# [1] = target: Papain (Carica papaya) (UniProt P00784); test: Primary qHTS assay for inhibitors of the protease papain (AID 1645873);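 further: papain turnover of Z-FR-AMC read as the AMC fluorescence gain over 10 min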
# Papain (Carica papaya), sequence (P00784 whole entry, looked up): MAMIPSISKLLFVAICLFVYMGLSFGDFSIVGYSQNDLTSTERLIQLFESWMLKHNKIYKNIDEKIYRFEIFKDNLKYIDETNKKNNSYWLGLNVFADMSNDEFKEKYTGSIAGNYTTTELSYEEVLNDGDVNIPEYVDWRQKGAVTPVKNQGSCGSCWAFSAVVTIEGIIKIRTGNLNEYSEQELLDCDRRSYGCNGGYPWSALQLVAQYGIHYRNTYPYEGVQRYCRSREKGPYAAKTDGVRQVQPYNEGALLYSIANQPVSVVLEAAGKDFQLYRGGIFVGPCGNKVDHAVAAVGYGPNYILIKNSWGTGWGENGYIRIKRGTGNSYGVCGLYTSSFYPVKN
# [2] = target: Catechol O-methyltransferase (Homo sapiens) (UniProt P21964); test: Confirmatory Screen for Target Class Profiling of Small Molecule Inhibitors of Methyltransferases (AID 1745852; calls by dose curve); details: MTase-Glo luminescence, SAH detection, recombinant enzyme; measured here: COMT max response; stronger effect = lower value
# Catechol O-methyltransferase (Homo sapiens), sequence (P21964 whole entry, looked up): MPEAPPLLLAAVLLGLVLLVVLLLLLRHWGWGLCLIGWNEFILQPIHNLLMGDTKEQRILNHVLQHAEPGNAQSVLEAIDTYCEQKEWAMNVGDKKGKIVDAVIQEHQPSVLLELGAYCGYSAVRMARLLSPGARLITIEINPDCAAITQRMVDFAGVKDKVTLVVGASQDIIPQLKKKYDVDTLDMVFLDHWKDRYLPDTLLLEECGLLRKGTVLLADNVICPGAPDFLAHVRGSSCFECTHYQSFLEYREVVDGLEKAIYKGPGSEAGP
# [3] = target: Guanidinoacetate N-methyltransferase (Homo sapiens) (UniProt Q14353); test: as above; details: MTase-Glo luminescence, SAH detection, recombinant enzyme; activity change, negative = inhibition: at 57.3 µM (top of the series)
# [4] = target: Nicotinamide N-methyltransferase (Homo sapiens) (UniProt P40261); test: as above; details: MTase-Glo luminescence, SAH detection, recombinant enzyme; measured here: NNMT max response; stronger effect = lower value
# Nicotinamide N-methyltransferase (Homo sapiens), sequence (P40261 whole entry, looked up): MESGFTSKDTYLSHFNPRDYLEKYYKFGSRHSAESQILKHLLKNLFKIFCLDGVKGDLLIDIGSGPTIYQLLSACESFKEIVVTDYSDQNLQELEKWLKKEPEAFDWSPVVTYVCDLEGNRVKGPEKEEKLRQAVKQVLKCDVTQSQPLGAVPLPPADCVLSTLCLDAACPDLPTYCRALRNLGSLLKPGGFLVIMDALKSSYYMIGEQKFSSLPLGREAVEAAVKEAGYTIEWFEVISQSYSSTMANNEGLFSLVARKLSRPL
# [5] = target: Phenylethanolamine N-methyltransferase (Homo sapiens) (UniProt P11086); test: as above; details: MTase-Glo luminescence, SAH detection, recombinant enzyme; measured here: PNMT max response; stronger effect = lower value
# Phenylethanolamine N-methyltransferase (Homo sapiens), sequence (P11086 whole entry, looked up, the tested form may be a part): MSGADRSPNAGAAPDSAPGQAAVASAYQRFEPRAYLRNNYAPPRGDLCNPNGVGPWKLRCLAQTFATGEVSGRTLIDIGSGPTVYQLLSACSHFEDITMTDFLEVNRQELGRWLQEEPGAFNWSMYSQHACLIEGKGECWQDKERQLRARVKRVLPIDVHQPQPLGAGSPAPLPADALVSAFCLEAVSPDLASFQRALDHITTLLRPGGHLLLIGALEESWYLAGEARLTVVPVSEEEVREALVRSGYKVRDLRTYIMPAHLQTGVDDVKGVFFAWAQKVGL
# [6] = Primary qHTS for inhibitors of nuclear receptor binding SET domain protein 2 (NSD2) in an isogenic RCH-ACV NSD2 p.E1099K mutant (9B) (AID 1645876); further: nearly all actives have a fitted effect of over 70% in size; further: potency means the concentration at half of the fitted maximal effect
# [7] = Primary qHTS for inhibitors of nuclear receptor binding SET domain protein 2 (NSD2) in an RCH-ACV wild type WT cells (2C) (AID 1645877); further: nearly all actives have a fitted effect of over 70% in size; further: potency means the concentration at half of the fitted maximal effect
compound,measurement,setting,value
Cn1cnc(CCN)c1,Potency,[1],inactive
same,activity,[2],2.37%
same,"activity change, negative = inhibition",[3],1.75%
same,activity,[4],-8.03%
same,activity,[5],3.1%
CC(=O)[C@H]1CCC2C3CC[C@H]4C[C@H](O)CC[C@]4(C)C3CC[C@@]21C (stereo partly drawn),Potency,[1],inactive
O=C(O)[C@@H]1CCN1,Potency,[1],inactive
O=C(O)C(Cl)Cl,Potency,[6],inactive
same,Potency,[7],inactive
NC1CCc2cc(O)c(O)cc2C1 (stereo not drawn),Potency,[1],inactive
same,activity,[2],149%
same,"activity change, negative = inhibition",[3],0.293%
same,activity,[4],-14.5%
same,activity,[5],-22.8%
S=C(NC1CCCCC1)N1CCC(c2cnc[nH]2)CC1,Potency,[1],inactive
same,Potency,[6],inactive
same,Potency,[7],inactive
NC(=NCCC[C@H](N)C(=O)O)N[N+](=O)[O-],Potency,[1],inactive
C[C@]12CCC3C(CC[C@H]4C[C@H](O)CC[C@]34C)C1CC[C@@H]2C(=O)CO (stereo partly drawn),Potency,[1],inactive
CCC1(CCC(C)C)C(=O)NC(=O)NC1=O,Potency,[6],inactive
same,Potency,[7],inactive
CC(C)Oc1cccc(NC(=O)c2ccccc2C(F)(F)F)c1,Potency,[6],21.7 µM (active)
same,Potency,[7],24.3 µM (active)
CC(C)NCC(O)c1ccc([N+](=O)[O-])cc1 (stereo not drawn),Potency,[6],inactive
same,Potency,[7],inactive
COc1nn(CSP(=S)(OC)OC)c(=O)s1,Potency,[6],9.69 µM (active)
same,Potency,[7],13.7 µM (active)
Oc1ccc2c3c1O[C@H]1[C@@H](O)C=C[C@H]4[C@@H](C2)NCC[C@@]341,Potency,[6],28.1 µM (active)
same,Potency,[7],39.7 µM (active)
CO/C=C(/C(=O)OC)c1ccccc1Oc1cc(Oc2ccccc2C#N)ncn1,Potency,[6],24.3 µM (active)
same,Potency,[7],24.3 µM (active)
O=C(Oc1ccc([N+](=O)[O-])cc1)N1CCN(Cc2cccc(Oc3ccccc3)c2)CC1,Potency,[6],inactive
same,Potency,[7],inactive
O=S(=O)(c1ccc(Cl)cc1)c1ccc(Cl)cc1,Potency,[6],inactive
same,Potency,[7],inactive
O=[N+]([O-])c1cc([N+](=O)[O-])c2ccccc2c1,Potency,[6],inactive
same,Potency,[7],inactive
CCOCCOC(C)=O,Potency,[6],inactive
same,Potency,[7],inactive
CC(C)(C)NC[C@H](O)c1ccc(O)cc1Cl,Potency,[6],inactive
same,Potency,[7],inactive
Nc1ccc(Cl)cc1,Potency,[6],inactive
same,Potency,[7],inactive
N=c1c2c(-c3ccccc3)c(-c3ccccc3)n(Cc3ccccc3)c2ncn1C1CCC(O)CC1 (stereo not drawn),Potency,[6],0.59 µM (active)
same,Potency,[7],0.263 µM (active)
Nc1c(Cl)c(Cl)c(Cl)c(Cl)c1Cl,Potency,[6],inactive
same,Potency,[7],inactive
CC(O)CN1CCN(CC(=O)[O-])CCN(CC(=O)[O-])CCN(CC(=O)[O-])CC1.[Gd+3] (stereo not drawn),Potency,[6],inactive
same,Potency,[7],inactive
C=CCC1=C(C)C(OC(=O)C2C(C=C(C)C)C2(C)C)CC1=O (stereo not drawn),Potency,[6],24.3 µM (active)
same,Potency,[7],34.4 µM (active)
C/C=C(/C)C(=O)O[C@H]1C(C)=C2[C@H]([C@@H]1OC(=O)CCCCCCC)[C@@](C)(OC(C)=O)C[C@H](OC(=O)CCC)[C@@]1(O)[C@H]2OC(=O)[C@@]1(C)O,Potency,[6],5.8 nM (active) and 16.6 nM (active)
same,Potency,[7],6.5 nM (active) and 16.6 nM (active)
